In PubChem BioAssay (NCI):
Compounds without any hit were thinned out: in the full panel of roughly 83,000, 20% have a hit.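 Treatment: one concentration, 48 hours, 96-well format. Scoring: percent growth, with anything below 10 considered active.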 Unmarked numbers belong to inactive results. Active and inactive are the calls of the source.

Tested on: HL-60(TB) leukemia
Test: NCI-60 one-dose screen, 48 h (100 = growth as untreated, 0 = no growth, -100 = all killed)
Settings: 10 µM unless noted

Structure (SMILES)	growth
O=C1CSc2ccccc2N1	121%
CC(C)c1ccccc1NC(=O)N1CCC(C(C)C)CC1	105%
NC(=S)N/N=C(\c1ccc(Cl)cc1)C1CC1	75.7%
COc1ccc(C(=O)C2C(C#N)C(C#N)C3c4ccccc4C=CN23)cc1 (stereo not given)	94.7%
O=C1/C(=C/c2ccccc2F)CNC/C1=C\c1ccccc1F	-42.9% (active)
COc1cc(C2CC(c3ccc(Nc4nc(Nc5ccc(Cl)cc5)nc(Nc5ccc(Cl)cc5)n4)cc3)=NN2C(C)=O)cc(OC)c1OC (stereo not given)	95.2%
C=C1C(=O)O[C@H]2[C@H]1CC/C(COC(=O)NCCc1cccc(OC)c1)=C\CC[C@@]1(C)O[C@@H]21	6.53% (active)
CCc1c(C)[nH]c(=O)c(C(N)=O)c1C#N	102%
COc1ccc(C(=O)c2ccccc2CN2C(=O)c3ccccc3C2=O)cc1	103%
COc1ccc2c(O)c(/C=C3\N=Nc4ccccc43)oc2c1C[C@H]1CCNC[C@H]1F	14.4%
FC(F)(F)c1[nH]ncc1-c1nc2c(N3CCCCC3)cc3[nH]ncc3c2c2c1CCCC2	-1.46% (active)
Fc1cccc(-c2nc(-c3c[nH]c4ncccc34)cs2)c1	97.2% [100 µM]
Cc1c(C(=O)O)c(=O)n(-c2ccccc2)n1C	109%
COC1OC(C(COC(C)=O)OC(C)=O)C(OC(C)=O)C(OC(C)=O)C1OC(C)=O (stereo not given)	132%
N#Cc1c(-c2ccc(Cl)cc2)nc(NN=Cc2cccc(Cl)c2)nc1N1CCOCC1	71.5%
COc1ccc(-c2ccc(-c3ccc(C(=N)N)cn3)o2)cc1Cl	-59.5% (active)
Nc1ccc(Sc2ccc3c4c2cccc4c(=O)n2c4ccccc4nc32)cc1	18.2%
c1ccc2c(Cc3csc4ccccc34)csc2c1	72%
CC[C@H](CO)Nc1nc(NCc2ccccc2)c2ncn(C(C)C)c2n1	48.1%
CCC(C#N)(CC)c1ccccc1	102%

Structure (SMILES)	growth
C/C=C(/C)C(=O)OC1C=C(CO)C(=O)C(OC(=O)/C(C)=C\C)C1C(C)C (stereo not given)	-32% (active)
Cc1cc(C#Cc2ccccc2)ccc1-n1c(/C=C/c2ccc(F)cc2)nc2ccccc2c1=O	34.3%
Cc1sc(NC(=O)c2ccc(C(C)(C)C)cc2)c(C(=O)O)c1C	45.2%
O=[N+]([O-])c1ccc(/C=C/C2(CCl)OCCO2)cc1	76.2%
N#CSCC1CC(O)(c2ccccc2)CC(c2ccc(F)cc2)O1 (stereo not given)	-38.7% (active)
CN(C)c1ccc(C2C(C#N)=C(/N=C/c3ccccc3)Oc3c2ccc2ccccc32)cc1 (stereo not given)	29.5%
N#C/C(=C(/O)CCCO)c1nc2ccccc2c(=O)[nH]1	102%
O=C(Nc1ccsc1C(=O)NC1CCCCC1)c1ccc(F)cc1	90.2%
O=c1[nH]c2ccccc2cc1-c1nnc(Cc2ccccc2)o1	27.1%
Cc1ccc(-c2nn(-c3ccccc3)cc2C=C2C(=O)ON=C2C(C)C)cc1	-37.7% (active)
CC(C)C1CCCCC1O (stereo not given)	193%
O=C1Nc2ccc(F)cc2C12Nc1cc(Cl)ccc1S2 (stereo not given)	65.5%
CCOC(=O)c1ccc(NCCC(=O)O)cc1	96.4%
N#Cc1c(-c2ccccn2)[nH]c(=S)[nH]c1=O	94.9%
CCCCCCCCCCCCNC(=O)[C@H]1CSC(c2cc(Br)cs2)N1 (stereo not given in full)	-36.9% (active)
CC(C)CCC[C@@H](C)[C@H]1CC[C@H]2[C@@H](Nc3ccc(O)cc3)CCC[C@]12C	39.2%
CC(C)c1nc(N(C)S(C)(=O)=O)nc(-c2ccc(F)cc2)c1/C=C/C(=O)C[C@@H](O)CC(=O)O	106%
COc1cc2c(cc1-c1c(C)noc1C)ncc1nc(CN3CCOCC3)n([C@H](C)COC(F)F)c12	21.7%
CCCCC(CCc1ccccn1)C(=O)c1ccccc1 (stereo not given)	110%
Nc1ccc(CC[C@H]2CCC/C=C/[C@@H]3C[C@H](O)C[C@H]3[C@H](O)/C=C/C(=O)O2)cc1	-8.51% (active)
